{"source": "PubChem BioAssay AID588413", "about": "(Sanford-Burnham Center for Chemical Genomics, 2011)", "note": "“And” between values parts separate entries of the source, which are not always exact repeats. Identical values can stand only once. Among all 340,000 compounds or so, about 2,500 (0.74%) were called active.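 The calls were made as follows: active = inhibition above about 55% (limit read from the data); inactive = the rest.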 The list comes from a sample in which actives are over-represented; it also holds similar structures and randomly drawn compounds."}
{"assay": "blockers of Gli reporter signaling – luciferase luminescence, Sufu-KO-LIGHT cells, uHTS, primary screen (AID 588413);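 also: 0% = DMSO-treated cells and 100% = wells with medium but no cells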", "settings": "Sufu-KO-LIGHT fibroblasts, at 5 µM, hits give high values"}
{"smiles": "CCOC(=O)c1sc2nc(C)nc(Nc3ccc(OC)c(OC)c3)c2c1C", "inhibition": "12.9% (inactive)"}
{"smiles": "CCOP1(=O)C=C(C(C)(C)C)OC1c1ccc(F)cc1", "note": "(stereo unspecified)", "inhibition": "8.49% (inactive)"}
{"smiles": "N#Cc1c(-c2ccccc2)nc(SCc2cccc(C(F)(F)F)c2)[nH]c1=O", "inhibition": "2.78% (inactive)"}
{"smiles": "CC(=O)c1c(O)cc2n(c1=O)-c1ccc(Cl)cc1C2(C)C", "inhibition": "-0.02% (inactive)"}
{"smiles": "Cc1cc(C)c(C)c(S(=O)(=O)Nc2cccnc2)c1C", "inhibition": "1.03% (inactive)"}
{"smiles": "CCN1CCC2(CCN(Cc3cn[nH]c3-c3ccc(OC)c(F)c3)C2)C1", "note": "(stereo unspecified)", "inhibition": "7.07% (inactive)"}
{"smiles": "O=C(CCN1C(=O)c2ccccc2C1=O)C1=NN[C@@H]2C(=O)N(c3ccc(F)cc3)C(=O)[C@H]12", "inhibition": "27.5% (inactive)"}
{"smiles": "COc1cc2ccccc2cc1C(=O)N1CCOCC1", "inhibition": "-5.57% (inactive)"}
{"smiles": "CN(CC(=O)O)C(=O)c1ccccc1", "inhibition": "-17.4% (inactive)"}
{"smiles": "Cc1ccc(C)c(NS(=O)(=O)c2c(C)[nH]c(C)c2C(=O)N2CCCCC2)c1", "inhibition": "-12.2% (inactive)"}
{"smiles": "Fc1ccc2[nH]c3c(N4CCN(Cc5ccc6c(c5)OCO6)CC4)ncnc3c2c1", "inhibition": "-4.16% (inactive)"}
{"smiles": "Cc1ccc(S(=O)(=O)NC(C)C(=O)Nc2ccccc2C(=O)N2CCCC2)cc1", "note": "(stereo unspecified)", "inhibition": "95% (active)"}
{"smiles": "Cc1cc(N2C(=O)C(=O)/C(=C(/O)c3ccccc3)C2c2cccc(Br)c2)no1", "note": "(stereo unspecified)", "inhibition": "7.53% (inactive)"}
{"smiles": "CCOc1cc(C2/C(=C(/O)c3ccc(S(=O)(=O)N4CCCCC4)cc3)C(=O)C(=O)N2CCOC)ccc1O", "note": "(stereo unspecified)", "inhibition": "-6.41% (inactive)"}
{"smiles": "CN1C2CCC1CC(NC(=O)c1ccc([N+](=O)[O-])cc1)C2", "note": "(stereo unspecified)", "inhibition": "-0.59% (inactive)"}
{"smiles": "CC(C)(C)c1ccc(OC2=CS(=O)(=O)c3ccccc32)cc1", "inhibition": "-36.6% (inactive)"}
{"smiles": "COc1ccc2cc(C3=CC(=O)C[C@H](c4ccc5c(c4)OCO5)C3)ccc2c1", "inhibition": "-5.21% (inactive)"}
{"smiles": "Cc1oc2c(c1C(=O)N1CCOCC1)C(=O)c1ccccc1C2=O", "inhibition": "87% (active)"}
{"smiles": "CN(C)c1ccc(CNC2C3CC4CC(C3)CC2C4)cc1", "note": "(stereo unspecified)", "inhibition": "1.25% (inactive)"}
{"smiles": "C=CCSc1nc2c(c(=O)[nH]1)C(C(C)C)C(C#N)=C(N)O2", "note": "(stereo unspecified)", "inhibition": "-7.54% (inactive)"}
{"smiles": "CN1C(=O)CC(c2ccccc2)C1=O", "note": "(stereo unspecified)", "inhibition": "1.09% (inactive)"}
{"smiles": "CN(O)C(=S)c1ccccc1", "inhibition": "82.7% (active)"}
{"smiles": "O=C(COc1cccc(Cl)c1)NCc1ccccc1", "inhibition": "5.34% (inactive)"}
{"smiles": "C/C(N)=C(\\C#N)C(=O)NCCc1ccccn1", "inhibition": "-1.25% (inactive)"}
{"smiles": "Cc1ccc(S(=O)(=O)NCCC(=O)NC2CCN(Cc3ccccc3)CC2)cc1", "inhibition": "3.57% (inactive)"}
{"smiles": "C=CCO/N=C/C1=C(O)C(C(=O)OC)C(C)(C)CC1=O", "note": "(stereo unspecified)", "inhibition": "-5.83% (inactive)"}
{"smiles": "O=c1ccn(Cc2ccccc2Cl)cc1", "inhibition": "17% (inactive)"}
{"smiles": "Cc1ccc(N2C(=O)C3C4C=CC(CC4)C3C2=O)cc1Cl", "note": "(stereo unspecified)", "inhibition": "6.68% (inactive)"}
{"smiles": "CCN(CC(=O)Nc1ccc(OC)cc1)C(=O)CSCc1ccc(C)cc1", "inhibition": "-9.04% (inactive)"}
{"smiles": "Cc1nn(C(C)C(=O)NCCC2=CCCCC2)c(=O)c2nn(-c3ccccc3)c(C)c12", "note": "(stereo unspecified)", "inhibition": "3.02% (inactive)"}
{"smiles": "CC(C)(C)OC(=O)N(Cc1ccccc1)Cc1ccc(OCc2cccc(NC(=O)c3ccccc3)c2)cc1", "inhibition": "1.99% (inactive)"}
{"smiles": "CCOC(=O)c1c(C)[nH]c(C(=O)NCCN2CCOCC2)c1C", "inhibition": "17.9% (inactive)"}
{"smiles": "O=C(CNc1ccc(F)cc1F)NC(=O)NCc1ccco1", "inhibition": "-1.84% (inactive)"}
{"smiles": "CC(C)c1ccc(C=NNc2ccc([N+](=O)[O-])cn2)cc1", "inhibition": "-110% (inactive)"}
{"smiles": "COc1ccccc1N1CCN(C(=O)c2c(-c3c(Cl)cccc3Cl)noc2C)CC1", "inhibition": "-1.94% (inactive)"}
{"smiles": "COc1ccc(N2C(=O)/C(=C\\c3ccco3)N=C2SCC(N)=O)cc1Cl", "inhibition": "5.71% (inactive)"}
{"smiles": "CCNc1nc(SCCOc2ccccc2)nc(N(C)C)n1", "inhibition": "17.6% (inactive)"}
{"smiles": "O=C(CN1CCN(S(=O)(=O)c2cc(Cl)ccc2Cl)CC1)c1ccc(O)c(O)c1", "inhibition": "58.2% (active)"}
{"smiles": "Cc1ccc2nc(-c3ccc(Br)cc3)cn2c1", "inhibition": "20.9% (inactive)"}
{"smiles": "CCOc1cccc(/C=N/N2C(=O)CSC2=S)c1O", "inhibition": "-1.42% (inactive)"}
{"smiles": "CCc1c(C)nc2cc(C)[nH]n2c1=O", "inhibition": "75% (active)"}
{"smiles": "COc1ccc2c(c1)c(=Cc1ccc(N(C)C)cc1)c1cc(-c3ccccc3)[n+](C)n12", "inhibition": "71.7% (active)"}
{"smiles": "O=C1CCCCN1CCCC(=O)N1CCCC(Nc2ccc(F)cc2)C1", "note": "(stereo unspecified)", "inhibition": "45.4% (inactive)"}
{"smiles": "O=C1C=C(c2ccnc3cc(Cl)ccc23)C[C@@H](c2ccc3c(c2)OCO3)C1", "inhibition": "66.7% (active)"}
{"smiles": "COc1ccc(C2=Nn3c(nnc3-c3ccccc3OC)SC2)cc1OC1CCCC1", "inhibition": "67.1% (active)"}
{"smiles": "Cc1ccc(C(=O)NCC(=O)O)s1", "inhibition": "-7.96% (inactive)"}
{"smiles": "Cc1ccc(-c2nc(CSCC(=O)NC3CCN(Cc4ccccc4)CC3)c(C)o2)cc1", "inhibition": "67.4% (active)"}
{"smiles": "O=C(c1cc(COc2ccc(F)c(F)c2)on1)N1CCOCC1", "inhibition": "-41.7% (inactive)"}
{"smiles": "CCn1cc(C(=O)NCC2COc3ccccc3O2)c2cc(OC)c(OC)cc2c1=O", "note": "(stereo unspecified)", "inhibition": "10.7% (inactive)"}
{"smiles": "Cc1coc2c1c(C)cc1oc(=O)c(CC(=O)NCC(=O)N[C@H](C(=O)O)C(C)C)c(C)c12", "inhibition": "23.9% (inactive)"}
{"smiles": "Cc1ccc(C(=O)C[n+]2cc(-c3ccccc3)n3c2CCCCC3)cc1", "inhibition": "67.1% (active) and 72.5% (active)"}
{"smiles": "C/C(=N\\Nc1cccc(C(=O)O)c1)c1ccc2c(c1)Nc1ccccc1S2", "inhibition": "-35.5% (inactive)"}
{"smiles": "CCC(NC(=O)C1CCCC1)c1ccc(C)cc1", "note": "(stereo unspecified)", "inhibition": "-10.2% (inactive)"}
{"smiles": "COCCN(Cc1ccccc1)C(=O)Cc1ccc(S(=O)(=O)N2CCOCC2)s1", "inhibition": "4.55% (inactive)"}
{"smiles": "CC(C)c1ccc(S(=O)(=O)N2CCN(C(=O)c3ccc(N4CCCC4)c([N+](=O)[O-])c3)CC2)cc1", "inhibition": "-1.24% (inactive)"}
{"smiles": "Cc1ccc(-c2cc(C(=O)NC3CCN(Cc4ccccc4)CC3)c3ccccc3n2)cc1", "inhibition": "10.8% (inactive)"}
{"smiles": "COc1cccc(-n2nc(C(=O)N3CCN(Cc4ccccc4)CC3)c3ccccc3c2=O)c1", "inhibition": "11% (inactive)"}
{"smiles": "Cn1nccc1C(=O)NC1CCCc2c1cnn2-c1ccc(F)cc1F", "note": "(stereo unspecified)", "inhibition": "73% (active)"}
{"smiles": "CCn1c(/C=C/c2ccc([N+](=O)[O-])o2)nc2ccccc2c1=O", "inhibition": "80% (active)"}
{"smiles": "CC(=O)c1cc(-c2ccccc2)n(CCC(=O)NC2CCCCCC2)c1C", "inhibition": "1.89% (inactive)"}
{"smiles": "COc1ccccc1NC(=O)CCSc1nnc(-c2ccc(O)cc2)o1", "inhibition": "-0.57% (inactive)"}
{"smiles": "Cc1ccc(OS(=O)(=O)c2ccc(-c3csc(C)n3)s2)c(C)c1", "inhibition": "-1.77% (inactive)"}
{"smiles": "CCOC(=O)c1c(C)nn(-c2ncccc2NC(=O)CCC(=O)O)c1C", "inhibition": "1.77% (inactive)"}
{"smiles": "CCOc1ccc(NS(=O)(=O)c2ccc(C)c(C(N)=O)c2)cc1", "inhibition": "29.7% (inactive)"}
{"smiles": "O=C(N=C1SC2CS(=O)(=O)CC2N1c1cc(Cl)ccc1Cl)C1CC1", "note": "(stereo unspecified)", "inhibition": "6.54% (inactive)"}
{"smiles": "CC(C)Nc1nnc(SCC(=O)/C=C2\\N(C)c3ccccc3C2(C)C)s1", "inhibition": "2.92% (inactive)"}
{"smiles": "COc1cccc(NC(=O)COC(=O)CCOc2ccccc2OC)c1", "inhibition": "-1.81% (inactive)"}
{"smiles": "C/C(=N\\NC(=O)c1ccccc1F)c1ccccn1", "inhibition": "58.4% (active)"}
{"smiles": "CCOC(=O)C1CCCN(C(=O)C2CCN(S(=O)(=O)c3ccc(Cl)c(C(F)(F)F)c3)CC2)C1", "note": "(stereo unspecified)", "inhibition": "3.88% (inactive)"}
{"smiles": "CN(C)CCCN(C(=O)c1ccc(S(=O)(=O)N2CCCCCC2)cc1)c1nc2ccc(Br)cc2s1", "inhibition": "42.7% (inactive)"}
{"smiles": "FC(F)(F)c1cccc(N/N=C/c2ccccc2)c1", "inhibition": "2.85% (inactive)"}
{"smiles": "COc1cccc2cc(C(N)=O)/c(=N\\NC(=O)c3ccccc3)oc12", "inhibition": "61.3% (active)"}
{"smiles": "CC(=NCc1ccco1)c1c(C(F)(F)F)[nH]n(-c2nc3ccccc3s2)c1=O", "inhibition": "-17.2% (inactive)"}
{"smiles": "COc1ccc(Cl)cc1S(=O)(=O)N1CCN(CC(=O)C(C)(C)C)CC1", "inhibition": "-2.82% (inactive)"}
{"smiles": "COc1cc(Cl)c(C)cc1NC(=O)CSc1nnc(CN2CCCC2)o1", "inhibition": "1.49% (inactive)"}
{"smiles": "CCCCN(C(=O)c1ccc(S(=O)(=O)N2CCOCC2)cc1)C1CCS(=O)(=O)C1", "note": "(stereo unspecified)", "inhibition": "0.87% (inactive)"}
{"smiles": "CCN(CC)S(=O)(=O)c1ccc(N(C)Cc2ccc(C(F)(F)F)cc2)nc1", "inhibition": "17.7% (inactive)"}
{"smiles": "O=S(=O)(Nc1cc(S(=O)(=O)N2CCOCC2)ccc1N1CCCC1)c1cccs1", "inhibition": "5.7% (inactive)"}
{"smiles": "NC(=O)N1CCCC1C(=O)Nc1ccc(Cl)c(Cl)c1", "note": "(stereo unspecified)", "inhibition": "1.62% (inactive)"}
{"smiles": "COc1ccccc1C(=O)Nc1ccnn1C1CCN(Cc2cnn(C)c2)CC1", "inhibition": "8.85% (inactive)"}
{"smiles": "CC(C)=CCCC1(C)C=Cc2c(ccc3c2[nH]c2cc(O)c(C)cc23)O1", "note": "(stereo unspecified)", "inhibition": "-3.46% (inactive)"}
{"smiles": "O=C(NCCCNC(=O)NC1CCCCC1)NC1CCCCC1", "inhibition": "0.18% (inactive)"}
{"smiles": "O=c1c2ccccc2nc2n1C(CSCc1cccc(C(F)(F)F)c1)CS2", "note": "(stereo unspecified)", "inhibition": "65.9% (active)"}
{"smiles": "CC(C)C(C)NC(=O)COc1nc2ccccc2nc1N(C)C1CCCCC1", "note": "(stereo unspecified)", "inhibition": "-2.52% (inactive)"}
{"smiles": "COc1cccc2c1C(=O)c1c(O)c3c(c(O)c1C2=O)CC(O)(C(C)=NNC(=O)c1ccc(Cl)c(Cl)c1)CC3OC1CC(N)C(O)C(C)O1", "note": "(stereo unspecified)", "inhibition": "71.2% (active)"}
{"smiles": "CCN(CC)CCNC(=O)c1ccc(NC(=O)c2cc(-c3ccncc3)nc3ccccc23)cc1", "inhibition": "64.3% (active)"}
{"smiles": "OCC1(Cc2ccccc2)CCN(Cc2cc3ccccc3o2)CC1", "inhibition": "22.4% (inactive)"}
{"smiles": "CCc1ccc(CNC(=O)C2CCCN(c3nc4ccccc4o3)C2)cc1", "note": "(stereo unspecified)", "inhibition": "5.09% (inactive)"}
{"smiles": "COCCn1c(CN2CCC(Cc3ccccc3)CC2)nc2c1c(=O)n(C)c(=O)n2C", "inhibition": "66.7% (active)"}
{"smiles": "COc1ccc(S(=O)(=O)N2CCCC(C(=O)NCCCn3ccnc3)C2)cc1OC", "note": "(stereo unspecified)", "inhibition": "15.1% (inactive)"}
{"smiles": "Cc1ccc(NC(=O)[C@H](Cc2ccccc2)NC(=O)C2CCNCC2)cc1", "inhibition": "2.89% (inactive)"}
